The values that follow come from PubChem BioAssay AID376 (PDSP, 2006).

Out of some 2,000 compounds screened, about 250 (12%) were called active. This is one part of a sample in which actives are shown more often than they occur. Values without a mark were called inactive. Rule as the data show it: active = hERG blockade below about -20% or above about 20%; inactive = in between.

Sequence of Voltage-gated inwardly rectifying potassium channel KCNH2 (Homo sapiens) (Q12809 whole entry, looked up): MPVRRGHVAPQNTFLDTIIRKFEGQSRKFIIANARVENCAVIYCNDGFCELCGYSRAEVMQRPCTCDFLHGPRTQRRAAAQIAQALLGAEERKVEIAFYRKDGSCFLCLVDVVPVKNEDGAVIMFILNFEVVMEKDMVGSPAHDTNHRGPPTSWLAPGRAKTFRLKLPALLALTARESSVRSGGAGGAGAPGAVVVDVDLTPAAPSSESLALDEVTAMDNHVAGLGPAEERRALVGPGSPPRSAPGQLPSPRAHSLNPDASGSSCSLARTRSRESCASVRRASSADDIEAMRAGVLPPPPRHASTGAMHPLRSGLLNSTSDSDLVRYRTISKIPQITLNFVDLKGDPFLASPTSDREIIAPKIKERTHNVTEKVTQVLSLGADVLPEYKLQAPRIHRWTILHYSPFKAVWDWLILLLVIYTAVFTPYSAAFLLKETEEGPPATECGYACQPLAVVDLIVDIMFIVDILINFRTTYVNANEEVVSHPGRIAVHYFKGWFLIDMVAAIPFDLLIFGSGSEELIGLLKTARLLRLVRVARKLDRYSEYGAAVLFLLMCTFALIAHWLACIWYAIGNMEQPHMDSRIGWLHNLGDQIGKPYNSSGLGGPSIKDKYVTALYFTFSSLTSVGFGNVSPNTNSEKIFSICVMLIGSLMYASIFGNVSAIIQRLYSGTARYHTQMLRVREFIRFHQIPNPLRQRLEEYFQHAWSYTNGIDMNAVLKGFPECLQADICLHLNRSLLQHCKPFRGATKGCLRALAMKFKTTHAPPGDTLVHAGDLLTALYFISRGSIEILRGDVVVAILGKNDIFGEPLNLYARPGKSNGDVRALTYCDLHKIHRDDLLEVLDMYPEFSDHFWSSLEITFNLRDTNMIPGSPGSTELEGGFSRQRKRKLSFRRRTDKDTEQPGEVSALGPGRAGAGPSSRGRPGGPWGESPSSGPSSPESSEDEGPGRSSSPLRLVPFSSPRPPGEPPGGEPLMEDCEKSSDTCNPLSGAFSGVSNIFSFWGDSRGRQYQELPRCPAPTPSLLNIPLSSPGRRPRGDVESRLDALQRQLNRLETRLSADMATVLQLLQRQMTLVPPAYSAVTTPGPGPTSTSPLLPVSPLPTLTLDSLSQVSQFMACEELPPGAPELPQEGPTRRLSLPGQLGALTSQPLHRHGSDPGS

The experiment concerns the target Voltage-gated inwardly rectifying potassium channel KCNH2 (Homo sapiens) (UniProt Q12809). In words: modulators of KCNH2 ion channel function, cellular (AID 376).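 Also: 0% = buffer alone and 100% = reference blocker.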 The settings on record: hERG-expressing cells, channel activity single-concentration screen; concentration not given here.
Take `S=C(CSc1ccccc1)Nc1cccc2ccccc12`: the hERG blockade is -7.05%.
The figure for `CN(C)c1ncnc2c1ncn2CCn1cnc2c(N(C)C)ncnc21` is -12.5%.
In the case of `O=C(O)CSc1nnc2c3ccccc3c3ccccc3c2n1` it was -2.16%; in that of `O=C(O)c1cc(-c2ccc(-c3ccccc3)cc2)nc2cc3ccccc3cc12`, 12.2%.
The figure for `Nc1nc(C(=O)O)c(N=Nc2ccccc2)c(=O)[nH]1` is 33.3% (active); for `CN(C)CCN(c1ccccn1)c1ccccn1` it is -15.1%; for `O=C(O)c1cscc1Cc1cccs1` it is -9.17%.
In the case of `O=C(O)C1C(C(=O)Nc2ccc3c(c2)Cc2ccccc2-3)C2(Cl)C(Cl)=C(Cl)C1(Cl)C2(Cl)Cl` (stereo not given), the hERG blockade was 10.6%.
As to `Cc1cc(N2CCN(C)CC2)n2nc(-c3ccc(Cl)cc3)nc2n1`, the hERG blockade was 90% (active).
In the case of `O=C(O)c1ccc(NS(=O)(=O)Cc2ccccc2)cc1` it was 7.65%.
For `S=C1NCN2CCN(CC2)CNC(=S)C(=S)NCN2CCN(CC2)CNC1=S`, the hERG blockade was 17.9%.
The figure for `CC(C)C1=CC23CCC4C(C)(C(=O)O)CCCC4(C)C2CC1C(C(=O)O)C3C(=O)O` (stereo not given) is 6.18%; for `CN(C)CCNS(=O)(=O)N(C)C` it is 6.32%.
The figure for `O=C(O)CCc1ccc(-c2ccccc2)[nH]1` is -28.1% (active); for `N=C(N)SCc1cccc(-c2nc3ccccc3c(=O)o2)c1` it is -5.77%; for `O=C(O)C(=Cc1ccc(O)cc1)c1cccc2ccccc12` it is 0.955%.
As to `CCOC(=O)Cn1c(C(F)(F)F)nc2nc(Cl)c(Cl)nc21`, the hERG blockade is 13.4%.
The figure for `CC(NCCN(C)C)C1CCC2C3CCc4cc(O)ccc4C3CCC12C` (stereo not given) is 22.1% (active); for `CC(=O)Nc1ccc(Cc2ccc3[nH]c(=O)cc(C)c3c2)cc1` it is 0.318%; for `O=C(O)C1C2C=CC(O2)C1C(=O)Nc1ncccn1` (stereo not given) it is -6.76%.
In the case of `CN(CC(=O)O)Cc1c(O)c(Cl)cc(Cl)c1Cl` it was -16.4%.
The figure for `Nc1nc(N)c(-c2cccc(C(F)(F)F)c2)c(Cc2cccc(C(F)(F)F)c2)n1` is 11%; for `O=C(O)c1ccc(C(=O)O)c(C(=O)O)c1.[NH-]C1CCCCC1[NH-].[Pt+2]` it is 23.7% (active); for `Fc1cccc(Cl)c1C=NN=C1c2ccccc2-c2ccccc21` it is 4.24%.
For `O=C(O)COc1c(Cl)cc(Cl)c2cccnc12`, the hERG blockade was -8.13%.
As to `O=C1c2ccccc2-c2ccc(N=[N+]([O-])c3ccc4c(c3)C(=O)c3ccccc3-4)cc21`, the hERG blockade was -2.94%.
For the molecule `O=C(O)c1c(-c2nccc3ccccc23)[nH]c(-c2ccccc2)c1S(=O)(=O)O`, the hERG blockade was -1.08%.
The figure for `Cc1cc(Cc2c(C)c(C)c(Cc3cc(C)cc(C(C)(C)C)c3O)c(C)c2C)c(O)c(C(C)(C)C)c1` is 1.65%.
On to `CN(C)CCn1c(CO)nc2c1c(=O)n(C)c(=O)n2C`, for which the hERG blockade is -1.57%.
The figure for `CCOc1ccccc1C=C(C#N)C(N)=O` is -12.6%.
For `O=C(O)CSc1ccc(N=C=S)cc1`, the hERG blockade was 3.98%.
Consider `NC(=O)NOCC1NC(=O)NC1=O` (stereo not given), for which the hERG blockade is -12%.
In the case of `C[N+](C)(C)C(Cc1c[nH]c(=S)[nH]1)C(=O)O` (stereo not given) it was -14%; in that of `O=S1(=O)NC2CCC3NS(=O)(=O)NC4CCC(N1)N4S(=O)(=O)N23` (stereo not given), 0.569%.
In the case of `O=C(O)c1cc(=O)[nH]c(SCc2ccccc2)n1`, the hERG blockade was 0.275%.
The figure for `OCC1CCCC(n2cnc3c(=S)nc[nH]c32)O1` (stereo not given) is -13.5%; for `CC(=NNc1ccc2ccccc2n1)c1ccccc1O` it is 8.91%.
The figure for `Cc1cn(CCC(N)C(=O)O)c(=O)[nH]c1=O` (stereo not given) is 2.71%.
Take `O=C(O)c1ccncc1.O=C(O)c1ccncc1.[Cl][Pt]([Cl])([Cl])[Cl]`: the hERG blockade was 16.7%.
In the case of `O=S(=O)(c1cnccc1N1CCN(CCO)CC1)N1CCCC1` it was -8.49%.
In the case of `Cc1cc(Cl)ccc1Nc1sc(C(=O)c2cc3cc(Cl)ccc3o2)c(N)c1C#N` it was 24% (active); in that of `c1ccc(CSc2nnc3c4ccccc4c4ccccc4c3n2)cc1`, -3.1%; in that of `COc1ccc2c(=O)cc(-c3ccncc3)oc2c1OC`, 72.1% (active).
In the case of `O=C(O)c1nc(-c2ccccc2)[nH]c1C(=O)O` it was 4.21%; in that of `C[N+](C)([O-])Cc1cc(-c2ccccc2)ccc1O`, -15.8%.
In the case of `OC(CNc1ccccn1)c1ccccc1` (stereo not given), the hERG blockade was 5.58%.
For `O=C(O)Cc1cccc2c(=O)cc(-c3ccccc3)oc12`, the hERG blockade is -7.46%.
The figure for `CNCC(SC)c1ccc(O)c(O)c1` (stereo not given) is 11.7%.
The figure for `CCOc1ccc2c(ccc(C=Cc3cc(C)c4cccnc4c3O)[n+]2C)c1` is 37% (active); for `O=c1oc2ccccc2c(O)c1C=Nc1nc(-c2ccc(O)c(O)c2)cs1` it is -3.45%; for `CC(=NO)c1ccc2cc(Br)c3ccccc3c2c1` it is 61.6% (active).
In the case of `NS(=O)(=O)c1ccc(N=Nc2ncccc2O)cc1` it was 17.7%; in that of `O=C(O)CNc1ccc(C(=O)O)cc1`, 1.76%.
`CN(C)Cc1ccc(-c2cc3onc(-c4ccccc4)c3c(=O)n2C)cc1`: the hERG blockade is 10.3%.
The figure for `O=C(O)c1cc2c(cc1S(=O)(=O)O)C1C(C3C2C2(Cl)C(Cl)=C(Cl)C3(Cl)C2(Cl)Cl)C2(Cl)C(Cl)=C(Cl)C1(Cl)C2(Cl)Cl` (stereo not given) is 3.63%.
Regarding `CC1(CC(=O)O)OC2CCCCCC2O1` (stereo not given) (tested in a mixture with another compound), the hERG blockade is 1.56%.
In the case of `c1cc(-c2sc(-c3ccncc3)c(-c3ccncc3)c2-c2ccncc2)ccn1` it was 22.4% (active).
In the case of `NC(=O)C1CCCNC1` (stereo not given) it was -2.06%; in that of `Oc1cc(O)c2c(c1)OC(c1ccc(O)c(O)c1)C(OC1(c3cc(O)c(O)c(O)c3)Oc3cc(O)cc(O)c3C(O)C1O)C2` (stereo not given), -3.37%.
In the case of `O=C(O)C(Cc1ccnc2ccccc12)=NO` it was -22.9% (active); in that of `O=C(O)c1c(Cl)c(Cl)c(Cl)c(Cl)c1C(=O)Nc1ccc2cn[nH]c2c1`, 9.23%; in that of `S=C1NC(c2ccccc2)NC(c2ccccc2)S1` (stereo not given), 8.24%.
For `Oc1c(C(O)(c2ccccc2)c2ccc3ccccc3c2O)ccc2ccccc12`, the hERG blockade is 50.7% (active).
In the case of `NS(=O)(=O)c1ccc(NCc2cnc3ccccc3c2)cc1`, the hERG blockade is -4.82%.
In the case of `OCC1OC(n2cnc3c(C=C(O)c4ccccc4)ncnc32)C(O)C1O` (stereo not given) it was 9.21%.
